# Assay outcomes as filed in PubChem BioAssay.
# Most compounds without a hit are left out; they make up all but 3.9% or so of the library.
# TGFb SMAD3 inh: inhibitors of TGF-b signaling; HepG2 CAGA-GFP TGF-b/SMAD3 reporter, GFP fluorescence, 18 h; TGF-beta stimulated, 500 pg/mL final; Potency, µM (top dose mostly 46.1 µM), without a hit: top-dose activity, negative = inhibition, actives largely listed as inhibitors; 410,000 tested, 1.2% active; AID 588855; note: % is set by controls: 0 for no effect and ±100 for the full control effect; nearly all actives have a fitted effect of over 65% in size
#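 Smad-responsive CAGA-GFP expression was quantified in HEPG2 cells exposed to compounds and 500 pg/mL final TGF-beta for 18 h at 37 degrees C; unstimulated wells defined full inhibition.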
# ATXN2 expr inh: inhibitors of ATXN2 expression; 360,000 tested, 0.72% active; HEK-293 ATXN2-luciferase reporter, luminescence, 24 h; Potency, µM (doses to about 57 µM), for the others: at the top dose activity change, negative = inhibition, actives largely listed as inhibitors; AID 1745845; note: % is set by controls: 0 for no effect and ±100 for the full control effect; nearly all actives have a fitted effect of over 55% in size
#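 ATXN2-luciferase reporter cells (luciferase flanked by upstream and downstream ATXN2 gene portions) were treated 24 h at 37 °C with compounds at up to 57 uM. SteadyGlo luminescence gave expression; GF-AFC fluorescence gave viability.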
# HT1080-NT tox: kills 2HG-producing HT-1080-NT fibrosarcoma cells; 360,000 tested, 1.6% active; HT-1080-NT fibrosarcoma viability, CellTiter-Glo ATP luminescence, 48 h; Potency, µM (titrated, usually from 46.1 µM), without a hit: at the highest dose activity, negative = less viability, actives largely listed as cytotoxic; AID 686970;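 note: NT is the 2HG producing partner of a matched IDH1 knockdown line; 0% = DMSO-treated cells and -100% = media-only wells without cells; nearly all actives have a fitted effect of over 55% in size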
#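 Viability of the 2HG-overproducing fibrosarcoma line after 48 hours of compound exposure at 37 degrees C was determined by luminescence with CellTiter-Glo, and concentration-effect curves were then fitted and categorized.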
# HT1080 IDH1KD tx: HT-1080 IDH1 knockdown cell toxicity (counter line) | Potency, µM (doses to about 46.1 µM), inactives show top-dose activity, negative = toxicity, hits mostly cytotoxic | 360,000 tested, 2% active | HT-1080 IDH1 knockdown viability, ATP luminescence, 48 h;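 note: 0% = DMSO wells and -100% = cell-free medium wells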
#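 Assay cells: HT-1080 with IDH1 knockdown, 750 per well, RPMI/5% FBS. Exposure: 48 h at 37 °C following 2 h pre-incubation. Read: CellTiter-Glo luminescence; fitted concentration-response, curve class assigned.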
# ATXN viability: cell viability loss in ATXN counter-screen. S2 cells (HEK-293 line with an ATXN2-luciferase reporter) viability, CellTiter-Fluor protease fluorescence, 24 h. Potency, µM (series often up to 56.7 µM), actives largely listed as cytotoxic. 400,000 tested, 0.49% active. AID 651635; note: nearly all actives have a fitted effect of over 40% in size
# HepG2 tox: counter-screen for TGF-b inhibitors: cytotoxicity in HepG2 cells | Potency, µM (titrated, usually from 46.1 µM), for inactives: at the top dose activity change, negative = cytotoxicity, actives largely listed as cytotoxic | 410,000 tested, 0.76% active | AID 588856 | HepG2 CAGA-GFP viability, ATP luminescence, 18 h
#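 CellTiter-Glo luminescence gave cytotoxicity after 18 hours at 37 degrees C. The cells were HepG2 CAGA-GFP in 1% FBS DMEM, stimulated with 500 pg/mL TGF-beta after compound addition. %Activity was normalised to no-cell wells (complete cell-killing) and DMSO (no toxicity), and curves were fitted and classified.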
# The depositor's hits bear a star; i = inactive; ? = inconclusive; . = no result shown; [ ] = remark or other dose. Calls come from the whole dose curve; as a rule, active = well fitted curve in the direction sought with a large enough effect; inconclusive = small, poorly fitted or top-dose-only effect, or another doubt; inactive = no such curve, though single readings can be large; an effect the other way counts as inactive or inconclusive. Potency is the fitted concentration of half-maximal effect.
SMILES,TGFb SMAD3 inh,ATXN2 expr inh,HT1080-NT tox,HT1080 IDH1KD tx,ATXN viability,HepG2 tox
CN(CC(=O)Nc1ccccc1Cl)C(=O)c1cccc(S(=O)(=O)N2CCN(Cc3ccccc3)CC2)c1,?,-13%,21µM*,-6%,i,0%
COc1ccc(CCNC(=O)c2ccc(Cn3c(=O)c4ccccc4n(Cc4ccc(C)cc4)c3=O)cc2)cc1OC,1%,5%,.,.,i,0%
CCCCCCC[n+]1c(/C=C/c2ccc(N(C)C)cc2)sc2ccccc21,?,.,.,.,.,-96%
C=CCn1c(SCC(=O)N(C(C)CC)C2CCS(=O)(=O)C2)nc2ccccc2c1=O (configuration not stated),-2%,13%,-4%,1%,i,7.1µM*
CCOC(=O)c1c(C)[nH]c(C(=O)OCC(=O)Nc2cc(C)ccc2OC)c1C,3%,-2%,-2%,0%,i,-23%
Fc1ccc(COc2ccc(Br)cc2CNCc2ccncc2)cc1,5%,-29%,-19%,?,i,-16%
COc1ccc(CS(=O)(=O)/C(Cl)=C(/Cl)C(=O)Nc2ccc(OC)nc2)cc1,?,13µM*,23µM*,8.2µM*,?,-107%
Cc1ccc(-c2nc3ccc(Cl)cn3c2CC(C)(C)C)cc1,-6%,?,-2%,3%,i,-21%
Cc1ccc(OCC(=O)Nc2sc3c(c2C#N)CC(C)(C)NC3(C)C)cc1,-15%,-16%,21µM*,?,i,3%
CC(C)Oc1cccc(C(=O)C2CCCN(Cc3cccn3-c3ccccn3)C2)c1 (configuration not stated),?,-20%[11.3 µM],23µM*,21µM*,?,-29%
CCc1ccc(C(=O)C(C)OC(=O)Cc2n[nH]c(=O)c3ccccc23)cc1 (configuration not stated),-24%,-21%,?,13µM*,i,-3%
CC(C)(C)n1ncc2c(=O)n(Cc3ccc(SC(=O)O)cc3Cl)cnc21,-15%,.,.,.,.,-10%
O=C(NCCCN1CCOCC1)c1ccc(CSc2ccc(Cl)cc2)cc1,-34%,?,18µM*,?,?,-30%
O=S(=O)(c1ccc(Br)cc1)c1nc(-c2ccco2)oc1SCc1ccccc1Cl,2%,-8%,.,.,i,-13%
O=C(CSc1cccc[n+]1[O-])c1cc(Cl)ccc1Cl,-7%,-15%,-25%,2.3µM*,.,-3%
Cc1cc(C)nc(NC(=O)/C=C/c2ccc3c(c2)OCO3)c1,-5%,34%,?,4.6µM*,i,-30%
CCOCCCNC(=O)c1cc(-c2ccc(Br)s2)nc2ccccc12,3%,-20%,-9%,-8%,i,-2%
CN(Cc1ccccc1)CC(O)COc1ccc(CNCc2ccc(Cl)s2)cc1 (configuration not stated),13µM*,?,21µM*,?,?,-59%
Cc1c(C(=O)N2CCCCC2)oc2ccc(S(=O)(=O)N3CC(C)CC(C)C3)cc12 (configuration not stated),11µM*,?,?,?,i,-31%
O=C(c1ccc2[nH]ccc2c1)N1CCOc2ccc(CN3CCN(c4ccccn4)CC3)cc2C1,.,.,.,.,i,.
CC(C)CC1C(=O)N(Cc2cn(CCC3OCCO3)nn2)CCS(=O)(=O)N1Cc1ccc(-c2ccc(Cl)c(Cl)c2)cc1 (configuration not stated),11µM*,?,?,?,.,-56%
CCc1nc(C)cc2c1sc1ccccc12,4%,-29%,2%,-2%,i,11%
CSCCC(NS(=O)(=O)c1ccc2c(c1)oc(=O)n2C)C(=O)N1CCN(c2cc(C)ccc2C)CC1 (configuration not stated),-2%,.,.,.,.,-6%
Cc1cc(N/N=C/c2cccc(Cl)c2)nc(-n2nc(C)cc2C)n1,-21%,?,?,?,?,-41%
CC(C)N(C(=O)[C@H]1C[C@H](CC(=O)NCCCN(C)C)C(=O)N2CCc3c([nH]c4cc(-c5ccco5)ccc34)[C@]12C)C(C)C,?,?,?,?,32µM*,20µM*
SMILES,TGFb SMAD3 inh,ATXN2 expr inh,HT1080-NT tox,HT1080 IDH1KD tx,ATXN viability,HepG2 tox
CC(C)N(c1ccccc1)c1ccc(NC(=O)CCl)cc1,?,?,?,?,27µM*,-119%
Oc1c(C(Nc2ccccn2)c2ccccc2F)ccc2cccnc12 (configuration not stated),1.4µM*,.,.,.,.,-1%
Cc1ccc(C(=O)CCS(=O)(=O)c2ccc(F)cc2)cc1,16µM*,4%,1%,-15%,i,13µM*
NC(=O)c1ccc(-c2nc(-c3ccc4c(c3)OCCO4)c(-c3ccccn3)[nH]2)cc1,.,-32%,.,.,.,.
Cc1cc(C(=O)Nc2cccc(-c3nc(CNC(=O)c4ccccc4C(F)(F)F)c(C)o3)c2)c(C)o1,.,.,.,.,i,.
COC(=O)c1cc(=O)n(Cc2cccs2)c(=Nc2ccc(F)cc2)s1,?,21µM*,?,?,27µM*,-73%
COc1cc(N2CCC(C(N)=O)CC2)ccc1Nc1nc(N)c(Cl)c(Nc2ccccc2S(=O)(=O)C(C)C)n1,.,-15%,.,.,.,.
COc1ccc(C(=O)Oc2c(C)occc2=O)cc1OC,10%,-11%,-4%,-3%,i,-1%
O=C(CNC(=O)c1ccccc1)N/N=C/c1ccc([N+](=O)[O-])o1,?,.,-26%,?,?,-94%
COc1cccc(-c2nnc(NC(=O)c3ccc(S(=O)(=O)N4CC(C)OC(C)C4)cc3)o2)c1 (configuration not stated),-19%,?,?,9.2µM*,?,-14%
